We go through five compounds from PubChem BioAssay.

Structures are written as SMILES. Results filed as inconclusive are left out. Calls of active or inactive are those of the source.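 Rule for the calls, unless noted: active = cell viability at or below a set limit in both duplicate runs, the limit being the all-compound median minus 4 SD (cut at about 23% in these data, passing the limit was not always enough); inconclusive = no clear call, values can overlap the other calls; inactive = the rest.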

The nature of assay [1]: reducers of endogenous Her2 protein level, primary screen, SKBR3 breast tumor cells, AlphaScreen, ATP viability (AID 461;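 active = Her2 level under about 52% in both replicate screens, with viability over 70% of control, limit read from the data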;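 for Her2 level: lower value means less Her2 protein in the cells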;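 for viability: percent of carrier control wells set as 100% viability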). The conditions noted are these: 18-24 h, measured here: SKBR3 viability, ATP luminescence, at 10 µM.
The target in assay [2] is Receptor tyrosine-protein kinase erbB-2 (Homo sapiens) (UniProt P04626). Described as above. Conditions: 18-24 h, at 10 µM, stronger effect = lower value.
A short description of assay [3]: SK-BR-3 cell growth inhibitors, pilot screen, 24 h, human (AID 572;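 active = viability at or below 10% of carrier control in both of two separate runs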;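 note: compound exposure lasted between 18 and 24 h rather than exactly 24 h; 100% = carrier-treated control wells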). The conditions noted are these: SK-BR-3 viability, CellTiter-Glo luminescence, at 10 µM, stronger effect = lower value. (In general: Cellular ATP, detected with luciferase, serves as a proxy for viable cell number.)
A short description of assay [4]: HUVEC growth inhibition – cell-based, human, primary screen (AID 575;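 active = viability at or below 30% in both replicate assays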;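 note: 100% = median of untreated cell wells with 0.1% DMSO on each plate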). The conditions noted are these: HUVEC proliferation, CellTiter-Glo luminescence, 72 h; at 10 µM; stronger effect = lower value.
The nature of assay [5]: growth inhibitors of H69AR lung tumor, primary screen, human, duplicate replicates (AID 580;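 active = viability at or under a set limit in both replicates, limit being median viability minus 3 SD, cut at about 48% in these data, passing the limit was not always enough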;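 note: 100% = mean luminescence of untreated wells and 0% = no signal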). The conditions noted are these: H69AR lung tumor cells viability, ATP luminescence, 72 h; at 10 µM; stronger effect = lower value.
Assay [6] is described as follows: reversal of MRP1-mediated doxorubicin resistance, pilot screen, H69AR cells, doxorubicin co-treatment (AID 601;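 active = viability loss from added drug above about 55%, and viability with drug at most 40%, in both replicates, limit read from the data, passing the limit was not always enough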). Conditions: CellTiter-Glo, 72 h, at 10 µM; for differential viability (reversal): stronger effect = higher value.
Assay [7] can be described thus: 384-well plate pilot, post-Golgi transport modulator project, inhibition of yeast transport mutant growth (AID 636; in the data active = inhibition above about 31%). The conditions noted are these: absorbance 615 nm, about 18 h, stronger effect = higher value.
Assay [8] in a line: growth suppression of yeast trafficking mutant, preliminary HTS, modulators of trafficking downstream of Golgi apparatus project, 1536-format plate, OD 615 nm (AID 637; in the data active = inhibition above about 30%). Conditions: yeast transport mutant growth, absorbance 615 nm, 18 h; stronger effect = higher value.
The nature of assay [9]: OD615 S. cerevisiae growth inhibition, permissive medium, pilot counter-assay, permissive growth control for S. cerevisiae lifespan shortening project (AID 705;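 active = growth inhibition above 25% in both replicates, a cutoff set 3 SD above the mean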). Conditions: OD615, 24 h, at 10 µM, stronger effect = higher value.
The nature of assay [10]: Restrictive medium S. cerevisiae growth inhibition, OD615, pilot screen of yeast lifespan reduction project, restrictive growth control (AID 706;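 active = growth inhibition above a set limit, 3 SD over mean compound inhibition, in both replicates, cut at about 43% in these data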;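 note: modified DeaD lifespan yeast strain shifted to restrictive glucose medium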). Conditions: OD615, 48 h, at 10 µM, stronger effect = higher value.
Assay [11] in a line: viability gain of MRP-1-high H69AR cells under doxorubicin, pilot screen, MRP-1 activator project, CellTiter-Glo, duplicate (AID 807;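 active = viability increase at or above a cutoff of the median across tested compounds plus 3 SD, cut at about 8.5% in these data, passing the limit was not always enough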;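 note: compound pretreatment 18-22 h then 72 h combined with doxorubicin; 0% = doxorubicin alone and 100% = vehicle without doxorubicin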). Conditions: H69AR viability with doxorubicin, CellTiter-Glo luminescence; at 10 µM; stronger effect = higher value.
The nature of assay [12]: growth suppression of beta-catenin knockout HCT116, pilot screen, human colon tumor cells (AID 823).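 Note: 0% = wells killed by 20 µM Hyamine and 100% = untreated DMSO cell wells.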 Conditions: CellTiter-Glo, 60 h, at 10 µM, stronger effect = lower value.
Assay [13] is described as follows: growth suppression of PTEN-deleted HCT116, pilot screen, cell-based, HCT116 clonal line, CellTiter-Glo (AID 824;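 active = viability at or below 27.92% in each of two runs, the all-compound median minus 4 SD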;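 note: 0% = 20 µM Hyamine control and 100% = vehicle cell control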). The conditions noted are these: 60 h, at 10 µM, stronger effect = lower value.
A short description of assay [14]: inhibitors of the yeast RAM network, pilot screen, dse1pr::URA3 reporter, 5-FOA selection (AID 869;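 active = inhibition over a set limit, the all-compound mean plus 3 SD, in both replicate runs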;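 note: 0% = DMSO wells with no growth and 100% = 10 µM 1-NA-PP1 with full growth; RAM network block rescues cells from 5-FOA so hits raise OD615 growth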). The conditions noted are these: S. cerevisiae dse1pr::URA3 5-FOA growth, OD615, 2 d; at 10 µM; stronger effect = higher value; strain carries analog-sensitive mutant Cbk1 kinase.
Assay [15] in a line: RAM signaling pathway blockade in yeast – S. cerevisiae, Pdr1DBD-CYC8 efflux-inhibited sensitized strain, primary screen (AID 1298;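 active = RAM network inhibition above 8.4% in each of two replicates, 3 SD over the compound average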;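 note: 0% = DMSO untreated cells without growth and 100% = 10 µM 1-NA-PP1 full growth; higher means more yeast growth rescued from 5-FOA killing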). Conditions: S. cerevisiae cbk1-as DSE1-URA3 strain, 5-FOA growth OD615, 2 d; at 50 µM; stronger effect = higher value.
Setting [16] is: H69AR cells + 2 uM doxorubicin, measured here: viability with 2 uM doxorubicin, stronger effect = lower value.
Setting [17] is: H69AR cells, compound alone cytotoxicity.

Sequence of Receptor tyrosine-protein kinase erbB-2 (Homo sapiens) (P04626 whole entry, looked up): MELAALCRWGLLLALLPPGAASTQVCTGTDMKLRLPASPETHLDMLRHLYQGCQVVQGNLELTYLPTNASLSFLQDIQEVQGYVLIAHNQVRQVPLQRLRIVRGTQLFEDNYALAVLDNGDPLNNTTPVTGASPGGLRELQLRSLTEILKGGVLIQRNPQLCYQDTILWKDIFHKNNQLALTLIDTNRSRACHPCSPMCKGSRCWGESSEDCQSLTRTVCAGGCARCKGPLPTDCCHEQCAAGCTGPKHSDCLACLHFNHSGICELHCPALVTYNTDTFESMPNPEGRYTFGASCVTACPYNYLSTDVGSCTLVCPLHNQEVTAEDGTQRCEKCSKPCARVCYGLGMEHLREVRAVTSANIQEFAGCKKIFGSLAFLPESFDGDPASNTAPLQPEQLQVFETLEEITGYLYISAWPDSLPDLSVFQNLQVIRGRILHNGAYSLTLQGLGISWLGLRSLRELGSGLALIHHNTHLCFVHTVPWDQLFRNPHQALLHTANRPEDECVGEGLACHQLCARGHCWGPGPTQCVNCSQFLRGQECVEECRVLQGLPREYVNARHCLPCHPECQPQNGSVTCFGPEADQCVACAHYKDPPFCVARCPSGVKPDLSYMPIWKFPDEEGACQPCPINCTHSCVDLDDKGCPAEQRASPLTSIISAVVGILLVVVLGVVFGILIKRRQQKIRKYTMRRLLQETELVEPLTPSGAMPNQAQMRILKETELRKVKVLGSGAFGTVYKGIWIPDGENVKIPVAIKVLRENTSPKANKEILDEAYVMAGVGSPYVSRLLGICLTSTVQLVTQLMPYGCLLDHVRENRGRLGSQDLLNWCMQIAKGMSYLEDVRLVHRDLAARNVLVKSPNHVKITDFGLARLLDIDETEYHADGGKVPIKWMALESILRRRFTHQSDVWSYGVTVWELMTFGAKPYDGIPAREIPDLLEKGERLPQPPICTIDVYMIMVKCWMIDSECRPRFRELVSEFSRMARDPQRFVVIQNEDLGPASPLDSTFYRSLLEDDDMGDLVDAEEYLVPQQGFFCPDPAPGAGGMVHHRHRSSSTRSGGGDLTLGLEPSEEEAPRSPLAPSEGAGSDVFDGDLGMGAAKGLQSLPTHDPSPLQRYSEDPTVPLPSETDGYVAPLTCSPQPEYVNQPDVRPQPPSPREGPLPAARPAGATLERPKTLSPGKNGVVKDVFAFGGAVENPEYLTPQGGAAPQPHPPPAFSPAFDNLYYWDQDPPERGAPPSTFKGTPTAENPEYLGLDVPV

The term viability denotes a read-out of living cells in per cent, often relative to untreated cells. What is called inhibition is the change of the read-out against control, counted positive when it falls. For `CCOC(=O)C1CCCN(C(=O)c2ccc(CS(=O)(=O)c3ccc(Br)cc3)o2)C1` (stereo not given), the viability was 85.5% in assay [1]; 85.5% (inactive) in assay [3]; 79.5% (inactive) in assay [4]; 95.6% (inactive) in assay [5]; 97.3% in [6] (setting [16]); 95.6% in assay [6] (setting [17]). For the same compound, the figures for the viability in [12] and in [13] were 100% (inactive) and 98.6% (inactive), respectively. In addition, in assay [2], the Her2 level was 102% (inactive). For the same compound, the differential viability (reversal) in assay [6] (H69AR cells + 2 uM doxorubicin) was -1.7% (inactive). For the same compound, the inhibition was -2.93% (inactive) in [7], -3.83% (inactive) in [8] and 1.39% (inactive) in assay [14]. Also, the growth inhibition in assay [9] was -9.14% (inactive); in assay [10] it was -18.5% (inactive). For the same compound, the viability increase in assay [11] was -1.86% (inactive). The RAM network inhibition in assay [15] was 3.92% (inactive).
Consider `COCCNC(=O)CN1C(=O)CSc2ncccc21`, for which the viability in assay [1] was 83.5%; in assay [3] it was 83.5% (inactive); in assay [4], 97.8% (inactive); in assay [5], 86.4% (inactive); in assay [6] (setting [16]), 95.1%; in [6] (setting [17]) it was 86.4%. Further, the viability in [12] was 102% (inactive); in assay [13] it was 92% (inactive). The Her2 level in [2] is 88% (inactive). Besides, in [6] (H69AR cells + 2 uM doxorubicin), the differential viability (reversal) is -8.7% (inactive). For the same compound, the inhibition in [7] is -4.67% (inactive); in [8] it was -0.33% (inactive); in [14], 1.92% (inactive). Moreover, the growth inhibition in assay [9] was 2.19% (inactive); in [10], -5.72% (inactive). Further, the viability increase in assay [11] was -0.21% (inactive). Besides, in assay [15], the RAM network inhibition was 0.97% (inactive).
`CCSc1nc2c(c(=O)[nH]1)C(c1cccnc1)C(C(=O)OC(C)C)=C(C)N2` (stereo not given): the viability in assay [1] is 95.5%; in [3], 95.5% (inactive); in [4], 90.9% (inactive); in assay [5], 97.4% (inactive); in [6] (setting [16]), 81.8%; in assay [6] (setting [17]), 97.4%. Also, the viability is 92.3% (inactive) in assay [12] and 92.5% (inactive) in assay [13]. In addition, the Her2 level in assay [2] is 83.5% (inactive). For the same compound, the differential viability (reversal) in [6] (H69AR cells + 2 uM doxorubicin) was 15.6% (inactive). Further, the inhibition is -4.19% (inactive) in [7], -0.33% (inactive) in assay [8] and 0.98% (inactive) in [14]. The growth inhibition in assay [9] is -18.5% (inactive); in assay [10], -8.67% (inactive). In [11], the viability increase was -3.07% (inactive). The RAM network inhibition in [15] is 0.72% (inactive).
As to `CN(C)CCCN1C(=O)CSC1c1ccccc1` (stereo not given), the viability in [1] was 100%; in assay [3], 100% (inactive); in assay [4], 91.6% (inactive); in [5] it was 94.4% (inactive); in [6] (setting [16]), 90.1%; in assay [6] (setting [17]) it was 94.4%. Moreover, the viability was 104% (inactive) in assay [12] and 101% (inactive) in assay [13]. The Her2 level in assay [2] is 99% (inactive). Further, the differential viability (reversal) in assay [6] (H69AR cells + 2 uM doxorubicin) is 4.35% (inactive). The inhibition was -4.67% (inactive) in assay [7], -1.83% (inactive) in assay [8] and 1.47% (inactive) in [14]. Also, the values for the growth inhibition in assay [9] and in assay [10] were -2.19% (inactive) and -1.53% (inactive), respectively. Further, the viability increase in [11] is -0.9% (inactive). The RAM network inhibition in assay [15] was 0.73% (inactive).
With `COc1ccc(NC(=O)CSc2nnc(-c3ccccc3)n2N)cc1`, the viability in assay [1] was 97.5%; in assay [3], 97.5% (inactive); in [4], 94.7% (inactive); in [5] it was 93.6% (inactive); in assay [6] (setting [16]) it was 76.4%; in assay [6] (setting [17]) it was 93.6%. Besides, the viability in assay [12] was 101% (inactive); in assay [13], 108% (inactive). Further, in assay [2], the Her2 level is 87.5% (inactive). Besides, the differential viability (reversal) in [6] (H69AR cells + 2 uM doxorubicin) is 17.2% (inactive). In addition, the inhibition in assay [7] was -7.87% (inactive); in assay [8], -0.16% (inactive); in assay [14] it was 1.12% (inactive). In addition, the growth inhibition in assay [9] is 0.265% (inactive); in assay [10] it was 3.57% (inactive). In addition, the viability increase in assay [11] was 0.58% (inactive). The RAM network inhibition in assay [15] is 3.84% (inactive).
